{"source": "the OligoGym collection", "data": [{"molecular_target": "SLC50A1", "assay": "pooled miR-30 sensor sort-seq; sequence = guide strand", "settings": "shRNA", "values": [{"sequence": "TCTGAGTCGAAACCCATAGAGG", "sensor-assay potency score (higher = more potent)": -1.58}, {"sequence": "TATAGGGATCTCTGAGTCGAAA", "sensor-assay potency score (higher = more potent)": -1.32}, {"sequence": "TTGGACACCATGATATAGGGAT", "sensor-assay potency score (higher = more potent)": 0.348}, {"sequence": "TTGATTTAGTTTGAATCACCTT", "sensor-assay potency score (higher = more potent)": -0.06}, {"sequence": "TTCCTGTCTTGCTCCTGGGGGT", "sensor-assay potency score (higher = more potent)": -0.7}, {"sequence": "ATATAGGGATCTCTGAGTCGAA", "sensor-assay potency score (higher = more potent)": -0.899}, {"sequence": "TCGCATGTGCCTGAGGTCCGAG", "sensor-assay potency score (higher = more potent)": -1.22}, {"sequence": "TTAGTTTGAATCACCTTAGCCA", "sensor-assay potency score (higher = more potent)": 0.6}, {"sequence": "TTATCCTCAAAGTCATCTCTTG", "sensor-assay potency score (higher = more potent)": -0.683}, {"sequence": "TGATTTAGTTTGAATCACCTTA", "sensor-assay potency score (higher = more potent)": 0.457}, {"sequence": "TCTGACGTTGTCCACACTCCGG", "sensor-assay potency score (higher = more potent)": -1.36}]}, {"molecular_target": "SLC5A9", "assay": "pooled miR-30 sensor sort-seq; sequence = guide strand", "settings": "shRNA", "values": [{"sequence": "TTAACAAGTCATGTCTCTCCAA", "sensor-assay potency score (higher = more potent)": -0.0979}, {"sequence": "TTGTTTAATCTGTCTACACTGA", "sensor-assay potency score (higher = more potent)": -0.279}, {"sequence": "TAGTCCATTGTCTAAGAGCTTT", "sensor-assay potency score (higher = more potent)": -1.07}, {"sequence": "TGTTGGAACATCCCACTCGGGC", "sensor-assay potency score (higher = more potent)": -1.24}, {"sequence": "TTCTACTCTCAAGACACACATT", "sensor-assay potency score (higher = more potent)": -0.868}, {"sequence": "TTAGAGAGTAGGAAGAGGCAGA", "sensor-assay potency score (higher = more potent)": 0.115}, {"sequence": "TAGGCGTGCAGACCAACTCTGG", "sensor-assay potency score (higher = more potent)": -1.48}, {"sequence": "TAACAAGTCATGTCTCTCCAAC", "sensor-assay potency score (higher = more potent)": -0.907}, {"sequence": "TGGTCTGTGCACCAACACCAGG", "sensor-assay potency score (higher = more potent)": -1.88}, {"sequence": "TTGTCTAAGAGCTTTCTGCCCA", "sensor-assay potency score (higher = more potent)": -0.317}, {"sequence": "TTCTTTGGCAGACATCAGGGTC", "sensor-assay potency score (higher = more potent)": -0.689}, {"sequence": "AGGAACACCACAAACACTCTGC", "sensor-assay potency score (higher = more potent)": -0.94}]}]}
